In the library only some 4.7% were active in any assay of this set; here they are far more common.
SKKanGAS inh = SKKanGAS growth inhibition; S. pyogenes SKKanGAS, kanamycin growth, BacTiter-Glo, 6 h; inhibition, % at 7.5 µM; actives 1.3% (n = 300,000); AID 1662;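 active = mean replicate score, as percent of positive control median, at least 50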;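 also: strain carries kanamycin resistance gene driven by streptokinase promoter and grows in 40 µg/ml kanamycin; loss of luminescence reflects streptokinase promoter inhibition or plain growth inhibition; 0% = median of DMSO wells and 100% = positive control at its reference dose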
TIM10 inh = TIM10 yeast growth inhibition. S. cerevisiae TIM10 strain growth, BacTiter-Glo luminescence, 24 h. actives 1.4% (n = 330,000). inhibition, % at 10 µM;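 active = inhibition of 40% or more at the single tested concentration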;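 also: wild-type TIM10 isogenic control strain grown at permissive 25 °C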
tim10-1 inh = inhibits growth of tim10-1 mutant yeast; S. cerevisiae tim10-1 ts strain growth, BacTiter-Glo, 24 h; inhibition, % at 20 µM; actives 2.2% (n = 330,000); AID 463190;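 active = inhibition of at least 40%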;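 also: mutant grown at 25 °C; 0% = DMSO wells with yeast and 100% = wells holding no yeast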
tim23-1 inh = tim23-1 yeast growth inhibition; inhibition, % at 20 µM; AID 463212; actives 1.3% (n = 330,000); S. cerevisiae tim23-1 growth, BacTiter-Glo luminescence, 24 h;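 active = growth inhibition of the mutant yeast at or above 50%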;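 also: temperature-sensitive mutant grown at 25 °C; plate controls were DMSO-treated mutant yeast for no effect and medium wells lacking yeast for full effect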
PfHsp90 yeast 2 = growth inhibition of yeast expressing Plasmodium Hsp90; S. cerevisiae expressing PfHsp90, BacTiter-Glo ATP, 48 h; yeast lacking PDR1 and PDR3 efflux regulators; inhibition, % at 9.4 µM; actives 0.32% (n = 310,000);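 active = every replicate shows inhibition above about 80%, whatever the replicate mean, limit read from the data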;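 also: 0% = DMSO neutral controls and 100% = 20 µM radicicol positive controls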
EBI2 block = blocks human EBI2 receptor beta-arrestin signaling. P32249. EBI2 beta-arrestin recruitment, luminescence, 7a,25-OHC stimulated. inhibition, % at 5 µM. actives 0.81% (n = 360,000). AID 651636; in the data active = inhibition above about 38%;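 also: enzyme fragment complementation signal reports receptor beta-arrestin coupling in cells; 0% = agonist plus DMSO wells and 100% = wells without agonist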
Target sequence (P32249 whole entry, looked up, the tested form may be a part): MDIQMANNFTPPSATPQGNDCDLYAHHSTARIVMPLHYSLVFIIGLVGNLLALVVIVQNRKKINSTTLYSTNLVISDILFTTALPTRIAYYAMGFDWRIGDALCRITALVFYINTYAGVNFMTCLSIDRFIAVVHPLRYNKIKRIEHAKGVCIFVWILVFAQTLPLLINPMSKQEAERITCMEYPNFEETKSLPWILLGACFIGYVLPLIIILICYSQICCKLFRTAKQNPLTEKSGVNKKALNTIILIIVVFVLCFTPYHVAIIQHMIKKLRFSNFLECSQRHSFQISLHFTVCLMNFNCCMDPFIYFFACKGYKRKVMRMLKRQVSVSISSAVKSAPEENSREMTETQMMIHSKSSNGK
tim10 confirm = confirmation of TIM10 yeast growth inhibitors; shares compounds with TIM10 inh; inhibition, % at 10 µM; AID 463215; actives 63% (n = 4,600); S. cerevisiae tim10 strain growth, BacTiter-Glo luminescence, 24 h;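 active = inhibition of yeast growth at or above a set limit in either of two replicates at 10 µM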;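 also: this counterscreen used the strain with wild-type TIM10; 0% = yeast with DMSO and 100% = medium wells lacking yeast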
The depositor's hits bear a star.

What do the screens show for `COc1ccccc1/C=C/C(=O)NC(=S)NCC1CCCO1` (configuration not stated)?
SKKanGAS inh: -11.2; TIM10 inh: 41.8*; tim10-1 inh: 34.1; tim23-1 inh: 21.5; PfHsp90 yeast 2: -5.4; EBI2 block: -6.1; tim10 confirm: 34.8*

How did COc1ccc(C(=O)/C=C/Nc2ccc(S(=O)(=O)Nc3onc(C)c3C)cc2)cc1 do in these assays?
SKKanGAS inh: 24.5; TIM10 inh: 7.7; tim10-1 inh: 16.5; tim23-1 inh: 22.3; PfHsp90 yeast 2: -15.3; EBI2 block: 10.1

What do the screens show for `COc1ccc(CCNc2oc(COc3ccc(F)cc3)nc2C#N)cc1`?
TIM10 inh: 42.6*; tim10-1 inh: 26.4; tim23-1 inh: 35.4; PfHsp90 yeast 2: -14.5; EBI2 block: 19.9; tim10 confirm: 36.5*

How did CC(=O)Nc1ccc(OCC(=O)N2CCC(Cc3ccccc3)CC2)cc1 do in these assays?
SKKanGAS inh: -9.1; TIM10 inh: 13.1; tim10-1 inh: 23.1; tim23-1 inh: 18.3; PfHsp90 yeast 2: -4.1; EBI2 block: 7.4

How did Cc1ccsc1/C=N/NC(=S)NCc1ccccc1 do in these assays?
SKKanGAS inh: 0.3; TIM10 inh: 54.0*; tim10-1 inh: 34.6; tim23-1 inh: 27.7; PfHsp90 yeast 2: -9.1; EBI2 block: 17.0; tim10 confirm: 43.8*

Results for Cc1ccc(CNS(=O)(=O)NCc2cccs2)cc1 ?
SKKanGAS inh: -8.0; TIM10 inh: -32.6; tim10-1 inh: 1.0; tim23-1 inh: -8.4; PfHsp90 yeast 2: -24.2; EBI2 block: 6.4

How did COC(=O)C1=NN(C(=O)c2cccc(Br)c2)C(O)(c2ccc(Cl)cc2)C1 (configuration not stated) do in these assays?
SKKanGAS inh: 86.0*; TIM10 inh: 45.1*; tim10-1 inh: 35.3; tim23-1 inh: 22.3; PfHsp90 yeast 2: -10.7; EBI2 block: -19.1; tim10 confirm: 3.2

What do the screens show for `COc1cc(NC(=O)c2cccs2)ccc1NC(=O)c1ccco1`?
SKKanGAS inh: -8.5; TIM10 inh: 47.4*; tim10-1 inh: 9.3; tim23-1 inh: 25.5; PfHsp90 yeast 2: -5.2; EBI2 block: -17.6; tim10 confirm: -2.2

Results for Clc1ccc(CN=C2Nc3ccccc3CS2)cc1 ?
SKKanGAS inh: 11.1; TIM10 inh: 40.9*; tim10-1 inh: 35.6; tim23-1 inh: 36.2; PfHsp90 yeast 2: 34.2; EBI2 block: 7.4; tim10 confirm: 32.5*

What do the screens show for `Cc1cccc(NC(=S)N/N=C/C(C)c2ccccc2)c1C` (configuration not stated)?
SKKanGAS inh: 9.8; TIM10 inh: 40.5*; tim10-1 inh: 30.7; tim23-1 inh: 20.3; PfHsp90 yeast 2: -5.7; EBI2 block: 6.2; tim10 confirm: 36.2*

Results for CS(=O)(=O)c1sc(C#N)c2c1C(=O)CC(c1ccccc1)C2 (configuration not stated) ?
SKKanGAS inh: 2.5; TIM10 inh: 42.4*; tim10-1 inh: 21.4; tim23-1 inh: -12.5; PfHsp90 yeast 2: -59.4; EBI2 block: 65.7*; tim10 confirm: 42.3*

How did CC1=CC(C)(C)NC(=S)N1c1cc(C)cc(C)c1 do in these assays?
SKKanGAS inh: -1.9; TIM10 inh: 45.2*; tim10-1 inh: 33.1; tim23-1 inh: 29.5; PfHsp90 yeast 2: 7.6; EBI2 block: 3.8; tim10 confirm: 21.6

Results for CCOC(=O)c1cc(-c2cccc([N+](=O)[O-])c2)n[nH]1 ?
SKKanGAS inh: -7.2; TIM10 inh: 47.8*; tim10-1 inh: 36.2; tim23-1 inh: 0.2; PfHsp90 yeast 2: 11.5; EBI2 block: -15.7; tim10 confirm: 28.2*

What do the screens show for `CN(C)CCN(C(=O)C1=COCCO1)c1nc2ccc(F)cc2s1`?
SKKanGAS inh: -0.6; TIM10 inh: 64.3*; tim10-1 inh: 34.4; tim23-1 inh: 26.2; PfHsp90 yeast 2: 10.7; EBI2 block: -6.9; tim10 confirm: 12.9

What do the screens show for `O=c1[nH]c2ccccc2nc1C(F)(F)C(F)F`?
SKKanGAS inh: 1.5; TIM10 inh: 0.0; tim10-1 inh: 3.5; tim23-1 inh: -20.6; PfHsp90 yeast 2: 25.4; EBI2 block: 5.6

What do the screens show for `Cc1cc(C)c2c(=O)n3c(nc2c1)C(CC(C)C)NC(=O)c1cccnc1-3` (configuration not stated)?
EBI2 block: 28.3

Results for O=C(Nc1ccc(Oc2ccsc2C(=O)O)cc1)c1ccccc1F ?
SKKanGAS inh: 8.2; TIM10 inh: -15.2; tim10-1 inh: -10.6; tim23-1 inh: 16.9; PfHsp90 yeast 2: 11.6; EBI2 block: -6.9

Results for COc1cc(Cl)ccc1OCc1cc(C(=O)N2CCN(c3ccccn3)CC2)no1 ?
SKKanGAS inh: 4.3; TIM10 inh: 55.2*; tim10-1 inh: 17.1; tim23-1 inh: 42.7; PfHsp90 yeast 2: -35.8; EBI2 block: -8.7; tim10 confirm: 68.2*

Results for COc1cc(CNC(=O)c2ccc3oc(C(C)C)nc3c2)cc(OC)c1 ?
SKKanGAS inh: 0.9; TIM10 inh: -4.7; tim10-1 inh: 34.4; tim23-1 inh: 23.4; PfHsp90 yeast 2: -10.4; EBI2 block: 2.7

Results for C/C(=N\NC(=S)Nc1ccccc1C)c1cc2ccccc2o1 ?
SKKanGAS inh: 12.6; TIM10 inh: 41.9*; tim10-1 inh: 25.0; tim23-1 inh: 32.8; PfHsp90 yeast 2: -28.1; EBI2 block: 19.9; tim10 confirm: 21.6

How did O=C(Nc1nccs1)c1ccc(COc2c(F)c(F)cc(F)c2F)cc1 do in these assays?
SKKanGAS inh: 5.3; TIM10 inh: -4.0; tim10-1 inh: -1.2; tim23-1 inh: 4.9; PfHsp90 yeast 2: -28.3; EBI2 block: -5.4

Results for C=CCNc1nc(N)c([N+](=O)[O-])c(Nc2cccc(Cl)c2)n1 ?
SKKanGAS inh: 9.0; TIM10 inh: 16.3; tim10-1 inh: 22.4; tim23-1 inh: 21.2; PfHsp90 yeast 2: -13.3; EBI2 block: 7.2

How did O=C(/C=C/c1ccccc1)OCc1cnc(Cl)s1 do in these assays?
SKKanGAS inh: 1.4; TIM10 inh: -2.1; tim10-1 inh: 13.5; tim23-1 inh: -6.3; PfHsp90 yeast 2: -2.2; EBI2 block: -10.0

How did COc1ccc(C(CNC(=O)c2ccccc2SC)N(C)C)cc1 (configuration not stated) do in these assays?
SKKanGAS inh: -2.7; TIM10 inh: -16.6; tim10-1 inh: 12.3; tim23-1 inh: 8.7; EBI2 block: -4.0

What do the screens show for `CCN(CC)C(=O)Cn1cc(S(=O)(=O)CC(=O)NCc2ccc(F)cc2)c2ccccc21`?
SKKanGAS inh: -1.5; TIM10 inh: 9.4; tim10-1 inh: 9.8; tim23-1 inh: -0.6; PfHsp90 yeast 2: 3.2; EBI2 block: -1.9
